An excerpt weighted towards active compounds, which were near 5.7% of everything screened.
AHR act = AHR activators, primary screen, cell-based, luminescence, luciferase reporter, human. AHR-responsive luciferase reporter cells. activation, % at 5 µM. 2.5% of 320,000 active. AID 2796, 2010; in the data active = activation above about 47%;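 also: 0% = vehicle wells and 100% = reference agonist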
hgDAF12 agonist = H. glycines DAF-12 receptor agonists, primary screen, cell-based, luminescence, HEK293, GAL4 fusion, UAS-luciferase. Nuclear hormone receptor DAF-12 (Heterodera glycines), GAL4 fusion. HEK293 GAL4-hgDAF12 UAS-luciferase reporter, agonist luminescence; normalized to butyrate control. activation, % at 6.8 µM. 1.8% of 370,000 active. AID 687014, 2013;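 active = activation above a cutoff set at the mean of all screened compounds plus 3 SD, cut at about 10% in these data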;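 also: 0% = DMSO wells and 100% = sodium butyrate wells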
DAX1 inh-1 = DAX1 (NR0B1) inhibitors, primary screen, cell-based, HEK293, Gal4-DAX1, luciferase luminescence; Nuclear receptor subfamily 0 group B member 1 (Homo sapiens), P51843; HEK293 Gal4-DAX1 luciferase reporter; inhibition, % at 6.75 µM; 0.99% of 340,000 active; AID 504766, 2011;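 active = inhibition above the mean over all tested compounds plus 3 SD, cut at about 4.2% in these data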;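 also: 0% = DAX1-transfected cells with DMSO and 100% = empty-vector control cells with DMSO; inhibition shows as a rise in luminescence from relieved DAX1 repression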
Target sequence (P51843 207-470 limits assumed): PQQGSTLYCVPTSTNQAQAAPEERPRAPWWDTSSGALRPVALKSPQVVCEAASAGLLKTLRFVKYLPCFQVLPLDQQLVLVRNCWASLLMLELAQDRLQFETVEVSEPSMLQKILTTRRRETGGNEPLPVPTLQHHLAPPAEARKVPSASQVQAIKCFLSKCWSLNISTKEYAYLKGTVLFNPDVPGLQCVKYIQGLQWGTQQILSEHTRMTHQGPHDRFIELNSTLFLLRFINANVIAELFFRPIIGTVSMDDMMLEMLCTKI
DAX1 inh-2 = DAX1 (NR0B1) inhibitors on StAR promoter, primary screen, cell-based, luminescence, SF-1 (NR5A1), full-length DAX-1 | HEK293T StAR-luciferase reporter, SF-1/DAX-1 repression relief | 1.1% of 370,000 active | inhibition, % at 6.8 µM;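 active = inhibition above the mean over all tested compounds plus 3 SD, cut at about 3.6% in these data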;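 also: 0% = DAX-1 cells with DMSO and 100% = cells lacking DAX-1 with DMSO; higher inhibition means more luminescence from relief of DAX-1 repression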
ssDAF12 agonist = S. stercoralis DAF-12 nuclear receptor activators, primary screen, cell-based, luminescence, HEK293, GRIP1 co-expression, lit1-tk-luc. Nuclear hormone receptor DAF-12 (Strongyloides stercoralis). HEK293 ssDAF-12/GRIP1 lit1-tk-luc reporter; % of 3 µM dafachronic acid response. activation, % at 6.8 µM. 1% of 370,000 active. AID 652126, 2013;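 active = activation above the mean over all tested compounds plus 3 SD, cut at about 0.9% in these data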;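 also: 0% = DMSO-only wells and 100% = 3 µM delta7-dafachronic acid wells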
hcDAF-12 act = H. contortus DAF-12 nuclear receptor activators, primary screen, cell-based, luminescence, HEK293, lit1-tk-luc reporter. activation, % at 6.8 µM. HEK293 hcDAF-12 lit1-tk-luc reporter; 0% DMSO, 100% Δ7-dafachronic acid. AID 652067, 2013. 1.4% of 370,000 active;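 active = activation above the mean of all tested compounds plus 3 SD, cut at about 5.5% in these data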;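 also: 100% = response to 3 µM Δ7-dafachronic acid high control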
hgDAF12 conf = H. glycines DAF-12 receptor agonists, confirmation, cell-based, luminescence, HEK293, GAL4-LBD fusion; shares compounds with hgDAF12 agonist; HEK293 GAL4-hgDAF12 luciferase reporter, agonist mode; percent of butyrate response; activation, % at 6.8 µM; 80% of 3,300 active;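 active = mean activation over triplicate wells above the hit cutoff derived from the earlier primary screen, cut at about 11% in these data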;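 also: 0% = DMSO low control and 100% = 2 mM sodium butyrate high control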
LXR ag 2 = LXR agonists, Gal4 luciferase reporter, confirmation, counter-screen for hgDAF-12 agonist project, cell-based, luminescence, HEK293, H. glycines campaign; shares compounds with hgDAF12 agonist; 24 h; activation, % at 6.8 µM; 3,300 tested, under 10 active; AID 743051, 2013;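 active = mean activation of the triplicate above a set limit carried over from the primary screen, none filed active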
* marks the source's active call; other numbers are inactive results; . = no result shown.

SMILES | AHR act | hgDAF12 agonist | DAX1 inh-1 | DAX1 inh-2 | ssDAF12 agonist | hcDAF-12 act | hgDAF12 conf | LXR ag 2
COc1cccc(OCC(O)CN2CCN(c3ncccn3)CC2)c1 (configuration not stated) | 1 | 0 | 0 | 1 | -2 | -2 | . | .
CC(=O)c1ccc(NC(=O)c2noc(C(C)C)c2[N+](=O)[O-])cc1 | -3 | 4 | 0 | 0 | 0 | 1 | . | .
O=C(CCCN1CCOCC1)c1ccc2c(c1)OCCO2 | 5 | 17* | 1 | 3 | 0 | 3 | 14* | 0
Cc1nn(-c2ccccn2)c2c1-c1nc(N)ncc1CC2 | 63* | 18* | 1 | 2 | 0 | 1 | 10* | 0
[O-]c1n[n+](-c2ccc(Cl)cc2)cc2ccccc12 | 32 | 0 | 0 | 0 | 0 | 1 | . | .
CC(=O)c1cccc(NC(=O)Nc2ccc3c(c2)OCO3)c1 | . | 14* | 2 | 2 | 0 | 1 | 14* | 0
Cc1sc2nc(CSCC(=O)Nc3c(F)cccc3F)[nH]c(=O)c2c1C | 7 | 3 | 2 | 1 | -1 | 0 | . | .
CCOc1ncccc1C(=O)OCc1ccc(C(=O)OC)cc1 | 2 | 15* | 1 | 1 | 1 | 3 | 12* | 0
COc1ccc(NS(=O)(=O)c2cccc(C(=O)NCC3(N4CCOCC4)CCCCC3)c2)cc1 | 8 | -1 | 0 | 1 | -1 | 0 | . | .
O=C(OCC(=O)c1c[nH]c2ccccc12)c1ccc(OC(F)F)cc1 | . | 2 | 0 | -1 | 0 | 3 | . | .
CCn1ccc(C(=O)Nc2cccc(Cl)c2)n1 | 4 | 15* | 2 | 3 | -1 | 5 | 10 | 0
CCCCCCCCNS(=O)(=O)CC1NCc2ccccc21 (configuration not stated) | . | 3 | . | 0 | 0 | 1 | . | .
COc1ccc(-c2cn3c(C)c(C(=O)NC(C)(C)C)sc3n2)cc1 | 55* | 18* | 2 | 3 | 1 | 6.0* | 12* | 0
Cc1ccc(NC(=O)c2cc3c(s2)CCCC3)cc1 | 30 | 19* | 6.6* | 4.2* | 0 | 5 | 17* | 1
Cc1c(C(=O)N2CCN(C)CC2)oc2c1C(=O)CC(C)(C)C2 | 3 | -2 | -1 | 1 | -2 | -1 | . | .
O=C(NNC(=S)Nc1ccc(Cl)cc1)c1cccs1 | 3 | 14* | 3 | 2 | -1 | 2 | 7 | 0
Cn1ccc2cc(OCc3ccccc3)ccc21 | . | 22* | 3 | 4.2* | 1.4* | 4 | 15* | 1
CC(=O)c1ccc(NC(=O)C2CC(=O)N(Cc3ccccc3)C2)cc1 (configuration not stated) | 2 | 14* | 1 | 1 | -1 | 0 | 10 | 0
O=C(c1cccs1)N1CCCc2ccccc21 | 7 | 0 | -1 | 0 | -2 | 0 | . | .
COCCNC(=O)C(=O)N/N=C(\C)CC(=O)Nc1cccnc1 | 4 | 1 | 1 | 0 | -2 | -1 | . | .
Cc1ccc2nc(-c3ccc(NC(=O)CSc4nccc(=O)[nH]4)cc3)sc2c1 | -10 | 14* | 2 | 2 | 0 | 5 | 12* | 1
CC(=O)N1C[C@H]2CON(C)[C@H]2C[C@H]1c1cccc(-c2ccccc2C)c1 | . | -13 | 0 | -1 | -2 | -5 | . | .
COCCNC(=O)/C(C#N)=C/c1cc(C)n(-c2ccc(C)cc2)c1C | 19 | 22* | 0 | 3 | 0 | 6.1* | 15* | 1
O=C(CSc1nc2c(cnn2-c2ccccc2)c(=O)[nH]1)N1CCCCC1 | 3 | 1 | 0 | 0 | -2 | -3 | . | .
COC(=O)/C(C#N)=C/c1c(N2CCN(c3ccc(OC)cc3)CC2)nc2c(C)cccn2c1=O | 32 | 4 | -2 | 1 | 0 | 2 | . | .
SMILES | AHR act | hgDAF12 agonist | DAX1 inh-1 | DAX1 inh-2 | ssDAF12 agonist | hcDAF-12 act | hgDAF12 conf | LXR ag 2
CC1=C/C(=N\NC(=O)c2ccccc2)CC1 | 0 | 14* | 0 | 2 | 0 | 3 | 1 | 0
COC(=O)NC1c2ccccc2Oc2ccc(C)cc21 (configuration not stated) | 4 | -3 | -2 | 0 | -1 | -1 | . | .
Nc1nnc2cc(Cl)ccc2n1 | . | 6 | 0 | -1 | -1 | -1 | . | .
Cc1csc(NC(=O)c2ccc(Br)s2)n1 | 13 | 17* | 1 | 0 | 0 | 3 | 13* | 1
O=C(CCCCCBr)N1CCC(CC2CC(c3cccc(Br)c3)=NO2)(C(=O)NCC2CCCCC2)CC1 (configuration not stated) | 3 | -1 | 0 | 0 | -1 | 2 | . | .
COC(=O)c1ccc(COc2ccc(/C=N/Nc3cccc(C(=O)O)c3)cc2)cc1 | 1 | 17* | -2 | 2 | 1.4* | 3 | 13* | 1
Nc1nc2ccccc2n1C(=O)c1cccs1 | 52* | 15* | 1 | 3 | 1.0* | 5 | 13* | 1
CC(C)Oc1ccc(C(=O)O)cc1 | 0 | 1 | 1 | 1 | -1 | 1 | . | .
COc1ccc(CCNC(=O)Nc2ccccc2[N+](=O)[O-])cc1 | 39 | 16* | . | 2 | -1 | 1 | 5 | 0
Cc1cc2c(c(C)c1CCO[C@@H]1O[C@H](CO)[C@@H](O)[C@H](O)[C@H]1O)C(=O)[C@@H](C)[C@@H]2O | 0 | 1 | -1 | 0 | -1 | -1 | . | .
Fc1ccc2cnc(-c3ccsc3)cc2c1 | . | 14* | . | 3 | 0 | 3 | 7 | 0
O=C(N/N=C/c1c(O)ccc2ccccc12)c1ccc(Br)o1 | 21 | -3 | 0 | 0 | -1 | 0 | . | .
CN(C)c1nc2n(c(=O)n1)CCS2 | 0 | -3 | 0 | 0 | -1 | -1 | . | .
CC(C)c1ccc(S(=O)(=O)N2CCN(C(=O)c3cc(-c4ccccc4)n[nH]3)CC2)cc1 | 3 | -2 | 0 | -1 | -2 | 1 | . | .
Cc1cc(C(=O)COC(=O)c2cc(Cl)ccc2N)c(C)n1Cc1ccco1 | 0 | 14* | 1 | 3.7* | 0 | 4 | 13* | 1

Screens from PubChem BioAssay.
